Test results taken from the supplement of paper PMC4723716.
± gives the uncertainty stated by the source. The full ranking holds about 9,900 compounds; the median of “viability index relative to DMSO control” is about 1, and the lowest 2% start at about 0.85. This is one part of a sample in which the lowest values are shown more often than they occur.

Test system: Plasmodium falciparum NF54 stage V gametocytes
Experiment: viability index relative to DMSO control (fraction); higher = less gametocyte killing
Settings: 2.5 µM, incubation time: 72 h
Description: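 Broad DOS informer set and blood-stage-active DOS compounds screened in duplicate at 2.5 µM against P. falciparum NF54 stage V gametocytes with the serum-free one-step SaLSSA (1536-well): 72 h at 37 °C under low oxygen, then saponin lysis and MitoTracker Red CMXRos staining, with high-content imaging. Viability index = viable-object count divided by the plate mean of DMSO wells (0 = killed, about 1 = inactive).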

[1] = library set: Broad Institute DOS
[2] = library set: Broad Institute Blood Stage

| Compound | viability index [1] | viability index [2] |
| --- | --- | --- |
| O=C(C[C@@H]1CC[C@H]2[C@@H](COC[C@@H](O)CN2C(=O)c2ccccc2F)O1)NCc1ccc(Cl)c(Cl)c1 | 1.09 ± 0.036 | – |
| CC(C)(C)[S@@](=O)N1Cc2cc(C(=O)NCCc3ccncc3)nc(-c3cccc(-c4ccccc4)c3)c2[C@H]1CCO | – | 0.763 ± 0.047 |
| O=C(NC[C@H]1[C@H](c2ccccc2)[C@@H](CO)N1Cc1ccccn1)C1CCCC1 | 0.9562 ± 0.0077 | – |
| CN(C)C(=O)c1cccc(-c2ccc3c(c2)[C@H]2[C@H](CCN2C(=O)c2cnccn2)[C@H](CO)N3)c1 | 1.1 ± 0.035 | – |
| Cc1noc(C)c1NC(=O)N[C@H]1C=C[C@H](CC(=O)Nc2ccc(-c3ccccc3)cc2)O[C@H]1CO | 1.0744 ± 0.00039 | – |
| COc1ccccc1CNC(=O)C[C@@H]1C[C@@H]2c3cc(NC(=O)C4CCC4)ccc3O[C@@H]2[C@@H](CO)O1 | 1.01 ± 0.015 | – |
| Cc1ccc(S(=O)(=O)Nc2ccc3c(c2)C(=O)N([C@H](C)CO)C[C@H](C)[C@H](CN(C)S(=O)(=O)c2cccs2)OCCCC[C@H](C)O3)cc1 | 1.07 ± 0.14 | – |
| N#C[C@@H]1[C@@H](c2ccc(-c3cccc(F)c3)cc2)[C@H](CO)N1C(=O)NC1CCCC1 | 0.935 ± 0.064 | – |
| N#Cc1ccc(-c2ccc([C@@H]3[C@@H]4CN(C(=O)c5cccnc5)C[C@H]3N4)cc2)cc1 | 0.81 ± 0.2 | – |
| COc1cccc(S(=O)(=O)N(C)C[C@H]2OCc3ccccc3-c3c(n(C)c4ccccc34)C(=O)N([C@H](C)CO)C[C@@H]2C)c1 | 0.975 ± 0.027 | – |
| C[C@H]1CN([C@@H](C)CO)C(=O)Cc2cc(NC(=O)CCC(F)(F)F)ccc2O[C@H]1CN(C)CC1CC1 | 1.0278 ± 0.00041 | – |
| C[C@@H]1CN([C@H](C)CO)C(=O)Cc2cc(NC(=O)CCN3CCOCC3)ccc2O[C@@H]1CN(C)Cc1ccc(C(=O)O)cc1 | 1 ± 0.17 | – |
| COc1ccc2c3c([C@@H](CO)N(Cc4cc(OC)cc(OC)c4)C[C@]33CN(C3)C(=O)CN3CCOCC3)n(C)c2c1 | 0.879 ± 0.02 | – |
| C[C@@H]1CN([C@@H](C)CO)C(=O)c2cccc(NC(=O)c3nc4ccccc4s3)c2O[C@H]1CN(C)C(=O)Nc1ccc(C(F)(F)F)cc1 | – | 0.811 ± 0.058 |
| O=C(c1cccnc1)N1CC(=O)N2[C@H](CO)[C@H](c3ccc(-c4ccccc4F)cc3)[C@H]2C1 | 1.04 ± 0.041 | – |
| C[C@H]1CN([C@@H](C)CO)C(=O)c2cc(/C=C/c3ccccc3)cnc2O[C@H]1CN(C)S(=O)(=O)c1ccccc1F | 1.03 ± 0.12 | – |
| Cc1noc(C)c1S(=O)(=O)Nc1ccc2c(c1)CC(=O)N([C@@H](C)CO)C[C@@H](C)[C@@H](CN(C)Cc1ccc(Oc3ccccc3)cc1)O2 | 0.851 ± 0.12 | – |
| O=C(Nc1cccc(Cl)c1)N1C[C@H]2[C@@H](c3ccccc31)[C@@H](CO)N2Cc1cccnc1 | 1.06 ± 0.092 | – |
| C[C@H]1CN([C@@H](C)CO)C(=O)CCCn2nncc2CO[C@H]1CN(C)C(=O)c1ccc2ccn(C)c2c1 | 1.015 ± 0.0067 | – |
| Cc1noc(C)c1S(=O)(=O)N(C)C[C@@H]1OCCCC[C@@H](C)Oc2ccc(N(C)C)cc2C(=O)N([C@@H](C)CO)C[C@H]1C | 0.635 ± 0.13 | – |
| Cc1noc(C)c1S(=O)(=O)Nc1ccc2c(c1)CC(=O)N([C@H](C)CO)C[C@H](C)[C@H](CN(C)Cc1ccc(Oc3ccccc3)cc1)O2 | 0.981 ± 0.01 | – |
| Cc1ccc(S(=O)(=O)Nc2cccc3c2O[C@H](CN(C)C(=O)Nc2ccc(C(F)(F)F)cc2)[C@@H](C)CN([C@H](C)CO)C3=O)cc1 | 1.02 ± 0.029 | – |
| Cc1ccc(S(=O)(=O)N(C)C[C@@H]2Oc3cc(C#CC4CCCC4)ccc3S(=O)(=O)N([C@@H](C)CO)C[C@@H]2C)cc1 | 0.837 ± 0.055 | – |
| C[C@@H]1CN([C@@H](C)CO)C(=O)c2cccc(NC(=O)C3CC3)c2O[C@@H]1CN(C)C(=O)Nc1ccc(C(F)(F)F)cc1 | – | 0.594 ± 0.06 |

| Compound | viability index [1] | viability index [2] |
| --- | --- | --- |
| COCC#Cc1ccc([C@@H]2[C@H](CO)N3C(=O)CN(C(=O)CN4CCOCC4)C[C@@H]23)cc1 | 1.02 ± 0.05 | – |
| CC(C)CC#Cc1ccc([C@H]2[C@H](CO)N3CCCCN(C(=O)Nc4ccccc4)C[C@@H]23)cc1 | 0.935 ± 0.034 | – |
| COc1ccc2c3c([C@H](CO)N(Cc4nccs4)C[C@]33CCN(CC3)C(=O)CN(C)C)n(C)c2c1 | 0.955 ± 0.12 | – |
| COc1ccc(S(=O)(=O)Nc2ccc3c(c2)C(=O)N([C@H](C)CO)C[C@H](C)[C@@H](CN(C)Cc2ccc(C(F)(F)F)cc2)OCCCC[C@H](C)O3)cc1 | 1.07 ± 0.051 | – |
| N#C[C@H]1[C@H](c2ccc(-c3cncnc3)cc2)[C@@H](CO)N1C(=O)Cc1ccccc1 | 1.06 ± 0.1 | – |
| C/C=C/c1ccc([C@@H]2[C@@H]3CN(S(=O)(=O)c4ccccc4F)C[C@H]2N3)cc1 | 0.904 ± 0.016 | – |
| C[C@H](CO)N1C[C@H](C)[C@H](CN(C)CC2CC2)Oc2ccc(NC(=O)CCC(F)(F)F)cc2CC1=O | 0.953 ± 0.022 | – |
| C[C@@H]1CN([C@@H](C)CO)C(=O)Cc2cc(NC(=O)CCC(F)(F)F)ccc2O[C@@H]1CN(C)CC1CC1 | 1.04 ± 0.075 | – |
| COc1ccccc1NC(=O)N1C[C@H](O)COC[C@H]2O[C@H](CC(=O)NCCc3ccncc3)CC[C@@H]21 | 1.08 ± 0.062 | – |
| C[C@@H]1CCCCO[C@@H](CN(C)S(=O)(=O)c2cn(C)cn2)[C@H](C)CN([C@@H](C)CO)C(=O)c2cc(NC(=O)Nc3cccc4ccccc34)ccc2O1 | 1.02 ± 0.062 | – |
| COc1ccc2c3c([C@H](CO)N(Cc4ccccc4Cl)C[C@]33CN(C3)C(=O)CN(C)C)n(C)c2c1 | 0.782 ± 0.042 | – |
| O=C(C[C@H]1CC[C@H]2[C@@H](COC[C@@H](O)CN2S(=O)(=O)c2ccc(F)cc2)O1)NCCN1CCCCC1 | 1.01 ± 0.12 | – |
| COc1ccc(S(=O)(=O)Nc2ccc3c(c2)C(=O)N([C@@H](C)CO)C[C@@H](C)[C@@H](CN(C)S(=O)(=O)c2ccc(Cl)cc2)OCCCC[C@@H](C)O3)cc1 | 0.77 ± 0.046 | – |
| N#Cc1ccc(-c2ccc([C@H]3[C@@H]4CN(C(=O)c5cccnc5)C[C@H]3N4)cc2)cc1 | 1.15 ± 0.046 | – |
| CCN(C[C@H]1N[C@H](CO)[C@@H]1c1ccccc1)C(=O)c1ccncc1 | 1 ± 0.019 | – |
| Cc1ccc(S(=O)(=O)Nc2ccc3c(c2)C(=O)N([C@@H](C)CO)C[C@@H](C)[C@@H](CN(C)S(=O)(=O)c2cccs2)OCCCC[C@@H](C)O3)cc1 | 1.13 ± 0.23 | – |
| COc1ccc([C@@H]2C/C=C\C[C@H](c3ccc(F)cc3)NC(=O)CCC(=O)N2)c(OC)c1 | 1.015 ± 0.01 | – |
| CCCC(=O)N1CC[C@@]2(CC1)CN(Cc1ccc(Cl)cc1)[C@H](CO)c1[nH]c3cc(OC)ccc3c21 | 0.873 ± 0.16 | – |
| COc1cccc(S(=O)(=O)N(C)C[C@@H]2OCc3ccccc3-c3c(n(C)c4ccccc34)C(=O)N([C@@H](C)CO)C[C@H]2C)c1 | 0.977 ± 0.016 | – |
| COc1ccc(NC(=O)N2CC[C@@]3(CC2)CN([C@@H](CO)c2c3c3ccc(OC)cc3n2C)C(=O)C2CCC2)cc1 | 0.897 ± 0.041 | – |
| COc1ccc2c3c([C@@H](CO)N(C[C@]33CCN(CC4CCOCC4)CC3)C(=O)NC(C)C)n(C)c2c1 | 0.97 ± 0.013 | – |
| C[C@@H]1CN([C@@H](C)CO)C(=O)c2c(c3ccccc3n2C)-c2ccccc2CO[C@H]1CN(C)Cc1cccc(C(F)(F)F)c1 | 0.932 ± 0.15 | – |
| COc1cccc(S(=O)(=O)N(C)C[C@@H]2OCc3ccccc3-c3c(n(C)c4ccccc34)C(=O)N([C@H](C)CO)C[C@@H]2C)c1 | 0.826 ± 0.058 | – |
| CCC(=O)N1C[C@]2(CCN(CC2)C(=O)Nc2ccccc2F)c2c([nH]c3cc(OC)ccc23)[C@H]1CO | 0.9987 ± 0.0051 | – |

| Compound | viability index [1] | viability index [2] |
| --- | --- | --- |
| Cc1ccccc1-c1ccc2c(c1)O[C@@H](CN(C)C(=O)Nc1ccc(C(F)(F)F)cc1)[C@@H](C)CN([C@@H](C)CO)S2(=O)=O | 0.838 ± 0.12 | – |
| C/C=C/c1ccc([C@H]2[C@H]3CNC[C@@H]2N3S(=O)(=O)c2ccccc2C)cc1 | 1.04 ± 0.027 | – |
| O=C(C[C@H]1CC[C@H]2NC[C@@H](O)COC[C@@H]2O1)N1CCc2ccccc2C1 | 1.03 ± 0.049 | – |
| C[C@@H]1CN([C@H](C)CO)C(=O)c2cc(NC(=O)CCC(F)(F)F)ccc2O[C@@H](C)CCCCO[C@H]1CN(C)C(=O)Nc1cccc2ccccc12 | 1.08 ± 0.036 | – |
| CCCC#Cc1cnc2c(c1)C(=O)N([C@H](C)CO)C[C@H](C)[C@H](CN(C)C(=O)Nc1cc(F)ccc1F)O2 | 1.02 ± 0.081 | – |
| COc1cccc(S(=O)(=O)N(C)C[C@H]2Oc3cc(Br)ccc3S(=O)(=O)N([C@@H](C)CO)C[C@H]2C)c1 | 0.978 ± 0.026 | – |
| COc1ccccc1S(=O)(=O)N1[C@@H]2CNC[C@H]1[C@@H]2c1ccc(-c2ccncc2)cc1 | 1.06 ± 0.032 | – |
| O=C(Nc1cc(F)ccc1F)N1CCCCN2[C@H](C1)[C@H](c1ccc(C3=CCCCC3)cc1)[C@@H]2CO | 1.04 ± 0.075 | – |
| CC(C)NC(=O)Nc1ccc2c(c1)C(=O)N(C)[C@H]1CC[C@@H](CC(=O)NCc3ccc(F)cc3)O[C@H]1CO2 | 0.814 ± 0.17 | – |
| COc1cccc(S(=O)(=O)N(C)C[C@H]2OCc3ccccc3-c3c(n(C)c4ccccc34)C(=O)N([C@H](C)CO)C[C@H]2C)c1 | 0.952 ± 0.034 | – |
| C[C@@H]1CN([C@H](C)CO)C(=O)CCCn2cc(nn2)CO[C@@H]1CN(C)Cc1ccccc1 | 0.986 ± 0.035 | – |
| CCCC(=O)N1C[C@@]2(C1)CN([C@@H](CO)c1[nH]c3cc(OC)ccc3c21)S(=O)(=O)c1ccc(C)cc1 | 0.9841 ± 0.0028 | – |
| CN(C)C(=O)c1cccc(-c2ccc3c(c2)[C@@H]2[C@@H](CCN2C(=O)c2cnccn2)[C@H](CO)N3)c1 | 1.17 ± 0.072 | – |
| COc1ccc(S(=O)(=O)Nc2ccc3c(c2)C(=O)N([C@H](C)CO)C[C@H](C)[C@@H](CN(C)S(=O)(=O)c2ccc(Cl)cc2)OCCCC[C@@H](C)O3)cc1 | 1.02 ± 0.05 | – |
| C[C@@H]1CN([C@@H](C)CO)C(=O)c2cc(NC(=O)Cn3cnnn3)ccc2O[C@H]1CN(C)Cc1ccc(C(=O)Nc2ccccc2N)cc1 | 1.002 ± 0.0028 | – |
| CC(=O)N1C[C@@H]2N[C@H](C1)[C@H]2c1ccc(-c2ccccc2)cc1 | 1.11 ± 0.016 | – |
| C[C@@H]1CN([C@H](C)CO)C(=O)c2ccccc2-c2ccccc2CO[C@H]1CN(C)C(=O)Nc1cccc(Cl)c1Cl | 0.863 ± 0.045 | – |
| COc1ccc(S(=O)(=O)Nc2ccc3c(c2)CC(=O)N([C@H](C)CO)C[C@@H](C)[C@H](CN(C)Cc2ccc(C(=O)Nc4ccccc4N)cc2)O3)cc1 | 0.966 ± 0.1 | – |
| COc1ccc(S(=O)(=O)Nc2ccc3c(c2)C(=O)N([C@H](C)CO)C[C@@H](C)[C@H](CN(C)S(=O)(=O)c2ccc(Cl)cc2)OCCCC[C@@H](C)O3)cc1 | 0.887 ± 0.072 | – |
| COc1ccc(S(=O)(=O)Nc2ccc3c(c2)C(=O)N([C@H](C)CO)C[C@@H](C)[C@@H](CN(C)S(=O)(=O)c2ccc(Cl)cc2)OCCCC[C@@H](C)O3)cc1 | 0.533 ± 0.11 | – |
| O=S(=O)(c1ccccc1)N1CCCCN2[C@H](C1)[C@@H](c1ccc(C#CC3CCCC3)cc1)[C@@H]2CO | 0.907 ± 0.07 | – |
| COc1cccc(S(=O)(=O)N(C)C[C@H]2OCc3ccccc3-c3c(n(C)c4ccccc34)C(=O)N([C@@H](C)CO)C[C@@H]2C)c1 | 0.956 ± 0.013 | – |
| COc1ccc(S(=O)(=O)N(C)C[C@@H]2OCc3ccccc3-c3c(n(C)c4ccccc34)C(=O)N([C@@H](C)CO)C[C@@H]2C)cc1 | – | 0.936 ± 0.044 |
| CN1CCN(C(=O)C[C@H]2CC[C@@H]3[C@H](COC[C@H](O)CN3Cc3cccc(-c4ccncc4)c3)O2)CC1 | 1.08 ± 0.028 | – |
